# From PubChem BioAssay (NCATS)
# Records with an inconclusive call do not appear. Values without a mark were called inactive. Calls come from the whole dose curve; as a rule, active = well fitted inhibition curve with a large enough effect; inconclusive = small, poorly fitted or top-dose-only effect; inactive = no such curve, though single readings can be large or run the other way.
# Biological target: Cytochrome P450 3A7 (Homo sapiens) (UniProt P24462)
# Assay: Cytochrome P450 family 3 subfamily A member 7 (CYP3A7) small molecule antagonists: luciferase biochemical qHTS assay (AID 1963596); note: nearly all actives have a fitted effect of over 40% in size
# Conditions: P450-Glo CYP3A7 enzyme luminescence, 1 h; series mostly up to 57.4 µM; activity change, negative = inhibition: at the top concentration
# In short: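 P450-Glo luminescent assay: CYP3A7 enzyme converts a proluciferin substrate to luciferin, detected by luciferase reagent; light proportional to activity. Compounds in DMSO preincubated 10 min with enzyme-substrate mix at room temperature, then NADPH regeneration added for 1 h.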
# % is set by controls: 0 for no effect and ±100 for the full control effect.
# Sequence of Cytochrome P450 3A7 (Homo sapiens) (P24462 whole entry, looked up): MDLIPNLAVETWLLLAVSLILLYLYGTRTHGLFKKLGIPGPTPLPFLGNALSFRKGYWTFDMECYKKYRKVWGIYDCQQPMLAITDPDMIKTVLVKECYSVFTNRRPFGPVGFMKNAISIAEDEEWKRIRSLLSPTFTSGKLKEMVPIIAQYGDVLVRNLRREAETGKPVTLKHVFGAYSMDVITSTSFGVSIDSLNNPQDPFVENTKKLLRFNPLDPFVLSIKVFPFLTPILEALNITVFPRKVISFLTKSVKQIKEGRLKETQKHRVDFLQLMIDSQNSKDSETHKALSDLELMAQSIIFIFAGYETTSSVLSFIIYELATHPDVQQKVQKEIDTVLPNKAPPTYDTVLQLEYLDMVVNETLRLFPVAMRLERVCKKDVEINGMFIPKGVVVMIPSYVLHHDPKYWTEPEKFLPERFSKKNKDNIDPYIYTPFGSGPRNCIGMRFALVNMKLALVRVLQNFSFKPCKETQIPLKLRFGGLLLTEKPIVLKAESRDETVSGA
row,SMILES,"activity change, negative = inhibition"
1,CC(=O)Nc1ccc(C)cc1-c1nc2ccccc2n(CC(=O)Nc2cc(Cl)ccc2C)c1=O,-19.2%
2,O=C(O)c1cc(O)c2c(O)c3c(O[C@@H]4O[C@H](CO)[C@@H](O)[C@H](O)[C@H]4O)cccc3c(-c3c4cc(C(=O)O)cc(O)c4c(O)c4c(O[C@@H]5O[C@H](CO)[C@@H](O)[C@H](O)[C@H]5O)cccc34)c2c1,0%
3,COC(=O)c1cc(S(C)(=O)=O)ccc1OC,0.67%
4,COc1ccc(C=CC(=O)O)cc1,2.44%
5,COc1ccc(-c2nc(-c3ccc(-c4cccc(Cl)c4)o3)[nH]c2-c2ccc(OC)cc2)cc1,-10.6%
6,COc1ccc(-c2n[nH]c3c2cnc2cc(OC)c(OC)cc23)cc1,-22.5%
7,COC(C(=O)N1Cc2[nH]nc(NC(=O)c3ccc(N4CCN(C)CC4)cc3)c2C1)c1ccccc1 (stereo not given),-14.3%
8,OCCOCCOCCO,-8.33%
9,C=CC1=C(C(=O)O)N2C(=O)[C@@H](NC(=O)/C(=N\O)c3csc(N)n3)[C@H]2SC1 (stereo in doubt),-8.65%
10,CCn1nnnc1NCc1ccc(C(C)C)cc1,0%
11,CC(C)OC(=O)N1CCC(Oc2ncnc3c2cnn3-c2ccc(S(C)(=O)=O)cc2F)CC1,-17.1%
12,C=C(C)[C@H]1CC=C(C)CC1,3.11%
13,CCCCc1c(-c2ccc(OC)cc2)[nH]c2nccnc12,0%
14,OC[C@@H](O)C(O)[C@@H](O)CO (stereo not given in full),-1.26%
15,CC(C)=CCC/C(C)=C/CC/C(C)=C/CC/C=C(\C)CC/C=C(\C)CCC=C(C)C,-14.6%
16,O=C(OCCO)c1ccccc1O,-2.92%
17,COc1cc(F)c(C(C)C)cc1-c1ccc(C(F)(F)F)cc1CN1C(=O)OC(c2cc(C(F)(F)F)cc(C(F)(F)F)c2)C1C (stereo not given),-21.6%
18,O=C(Nc1cccc(Cl)c1)Nc1ccccc1OCc1cc(=O)n2ccccc2n1,0.318%
19,CCc1ccccc1OC[C@@H](O)CN[C@H]1CCCc2ccccc21,0%
20,COc1ccc([C@@H]2N[C@H](C(=O)O)Cc3c2[nH]c2ccccc32)cc1CN1CCN(c2ccccc2F)CC1,-22.8%

row,SMILES,"activity change, negative = inhibition"
1,NCC1OC(OC2C(N)CC(N)C(OC3OC(CO)C(O)C(N)C3O)C2O)C(N)CC1O (stereo not given),12.2%
2,N#Cc1c[nH]c2c(C(=O)N3CCN(CCc4ccc(F)cc4)CC3)cccc12,-26.8%
3,O=C(O)C1CN(Cc2ccc(-c3nc4cc(Cc5ccccc5F)ccc4s3)c(F)c2)C1,-6.84% [at 11.5 µM]
4,N[C@H](CO)C(=O)O,0%
5,COc1cc(C(=O)NC(c2ccccc2Cl)c2cc(Cl)c3cccnc3c2O)cc(OC)c1OC (stereo not given),-11.8%
6,CC[C@H]1OC(=O)C[C@@H](O)[C@H](C)[C@@H](O[C@@H]2O[C@H](C)[C@@H](O[C@H]3C[C@@](C)(O)[C@@H](O)[C@H](C)O3)[C@H](N(C)C)[C@H]2O)[C@@H](CC=O)C[C@@H](C)C(=O)/C=C/C(C)=C/[C@@H]1CO[C@@H]1O[C@H](C)[C@@H](O)[C@@H](OC)[C@H]1OC,0.133%
7,O=C(O)CCC(=O)C(=O)O,-1.01%
8,CC12CCC(C[N+](C)(CCC[N+](C)(C)C)C1)C2(C)C (stereo not given),-18.7%
9,Cn1c(=O)cc(N2CCCC(N)C2)n(Cc2cc(F)ccc2C#N)c1=O (stereo not given),-28.3%
10,Cc1ccc(CNC(=O)C2CCN(S(=O)(=O)c3c(C)noc3/C=C/c3ccccc3F)CC2)o1,3.63%
11,CCOC(=O)c1ccc(NC(=O)c2cc(=O)c3ccc(C)c(C)c3o2)cc1,-22.1%
12,COc1cc2nc(=NC(=O)c3cccnc3)n3c(c2cc1OC)NCC3,-2.16%
13,C=CC1=C(C(=O)O)N2C(=O)[C@@H](NC(=O)/C(=N\OCC(=O)O)c3csc(N)n3)[C@H]2SC1,-25.7%
14,FC(F)OC(Cl)C(F)(F)F (stereo not given),3.01%
15,Cc1c(C)c2c(c(C)c1O)CC[C@@](C)(CCC[C@H](C)CCC[C@H](C)CCCC(C)C)O2,0%
16,COc1cc(Cc2cnc(N)nc2N)c(C(C)C)cc1OC,12.7%
17,Cc1c(O)cc2c(c1C)O[C@](C)(CCC[C@H](C)CCC[C@H](C)CCCC(C)C)CC2,-5.97%
18,CCOc1ccc(-c2nn3ncccc3c2-c2ccc(S(C)(=O)=O)cc2)cc1,7.28%
19,COc1ccc(NC(=O)CSc2nc(-c3cccs3)cc(C(F)(F)F)n2)cc1OC,9.64%
20,c1ccc(-n2cnnn2)cc1,15.9%
